Screening results (PubChem)
Tb PYK inh: blocks Trypanosoma brucei pyruvate kinase; AID 624173; 410,000 tested, 0.12% active; TbPYK enzyme, Kinase-Glo Plus ATP luminescence, 45 min; Potency, µM (titrated, usually from 76.8 µM), for inactives: at the top dose activity, negative = inhibition, usual class: inhibitors; further: potency means the concentration at half of the fitted maximal effect; nearly all actives have a fitted effect of over 50% in size
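Enzyme and substrate buffer are dispensed first and compound is pin-transferred. ADP at 130 uM final then starts the reaction, which runs 45 min at room temperature. Detection reagent is added for 10 min before luminescence is imaged.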
Sm TGR block: S. mansoni TGR enzyme inhibition; Potency, µM (titrated, usually from 114 µM), for the others: top-dose activity change, negative = inhibition, most hits filed as inhibitors; AID 485364; 360,000 tested, 3% active; Q962Y6; purified TGR, DTNB reduction, TNB absorbance 405 nm; further: potency means the concentration at half of the fitted maximal effect; nearly all actives have a fitted effect of over 60% in size
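First, TGR (20 nM dispensed) and NADPH were mixed with compound. Second, a 15 min room-temperature incubation followed. Third, further NADPH and then DTNB were added to start the reaction. Finally, TNB absorbance was monitored kinetically.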
HCMV antiviral: inhibitors of human cytomegalovirus; HFF cells, HCMV-luciferase reporter, 72 h; active compounds read low; activity change, negative = inhibition, % at 57.5 µM; 410,000 tested, 4.5% active; AID 1259415; in the data active means activity change below about -60%; inconclusive means no clear call, values can overlap the other calls; inactive means above about -39%
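Luciferase read-out from HCMV-luciferase-infected HFFs (MOI 1 PFU/cell) 72 h post infection at 37C; compounds added after 16 h cell attachment; activity normalized between buffer-only basal and Salinomycin (10uM) inhibitor controls.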
FMDV inh: blocks foot and mouth disease virus; AID 1159524; FMDV antiviral cell-based qHTS; Potency, µM (doses to about 57.9 µM), inactives show at the top dose activity change, negative = inhibition, usual class: inhibitors; 410,000 tested, 1.2% active; calls by dose curve; tested in HEK293T cells; further: read-out not given here; potency means the concentration at half of the fitted maximal effect; nearly all actives have a fitted effect of over 45% in size
Giardia FBPA inh-1: blocks Giardia fructose-bisphosphate aldolase activity; A8B2U2; purified Giardia FBPA; Potency, µM (top dose mostly 59.6 µM), without a hit: top-dose activity, negative = inhibition, most hits filed as inhibitors; 290,000 tested, 0.71% active; AID 2451; further: potency means the concentration at half of the fitted maximal effect; nearly all actives have a fitted effect of over 55% in size
Target sequence (A8B2U2 whole entry, looked up): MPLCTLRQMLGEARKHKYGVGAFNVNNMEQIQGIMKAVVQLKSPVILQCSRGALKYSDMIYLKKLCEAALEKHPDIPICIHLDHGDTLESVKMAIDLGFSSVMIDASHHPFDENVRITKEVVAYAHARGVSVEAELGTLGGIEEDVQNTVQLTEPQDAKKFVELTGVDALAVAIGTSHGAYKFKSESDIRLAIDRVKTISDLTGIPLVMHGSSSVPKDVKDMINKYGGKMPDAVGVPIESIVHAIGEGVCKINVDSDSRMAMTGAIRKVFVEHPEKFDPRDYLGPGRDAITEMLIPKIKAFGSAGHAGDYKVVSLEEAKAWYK
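40 nM FBPA preincubated 10 min at RT with compound (up to 57.5 uM final), then substrate plus GAPDH/TPI/NAD/arsenate coupling and diaphorase/resazurin added. Fluorescence read after 20 min at RT, 525/598 nm.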
RE007 growth inh: less growth of the S. pombe RE007 Vpr strain; Potency, µM (top dose mostly 92.2 µM), for inactives: top-dose activity change, negative = less growth, hits mostly inhibitors; 360,000 tested, 0.21% active; S. pombe RE007 Vpr strain, BacTiter-Glo ATP luminescence, 24 h; active means well fitted falling curve with a large enough effect; inconclusive means small, poorly fitted or top-dose-only effect; inactive means no such curve, though single readings can be large or run the other way; further: potency means the concentration at half of the fitted maximal effect; nearly all actives have a fitted effect of over 50% in size
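Fission yeast strain RE007, carrying one chromosomally integrated HIV-1 vpr copy, was seeded at OD 0.01 in PMG+AL medium with 23 nL pinned compound. After 24 h at 30 °C and 99% humidity, viability was read by BacTiter-Glo luminescence.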
Giardia growth: blocks growth of Giardia lamblia trophozoites; shares compounds with Giardia FBPA inh-1; Giardia lamblia trophozoite growth inhibition; Potency, µM (top dose mostly 57.5 µM), inactives show at the highest dose activity change, negative = inhibition, hits mostly inhibitors; 1,500 tested, 5% active; AID 2785;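 further: potency means the concentration at half of the fitted maximal effect; trophozoites exposed to compound for 48 h at 37 °C; nearly all actives have a fitted effect of over 70% in size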
Mammal cell tox: toxic to mammalian cells in Giardia aldolase counter-screen; Potency, µM (top dose mostly 57.5 µM), inactives show top-dose viability change, negative = toxicity, hits mostly inhibitors; AID 2786; shares compounds with Giardia FBPA inh-1; mammalian cell viability counter-screen, qHTS; 1,500 tested, 4% active;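 further: Chinese hamster ovary cells used as mammalian cytotoxicity surrogate; viability measured as cellular ATP by luminescence; potency means the concentration at half of the fitted maximal effect; compound exposure lasted 48 h before reading; nearly all actives have a fitted effect of over 60% in size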
Giardia FBPA inh-2: confirmation of Giardia fructose-bisphosphate aldolase inhibitors. purified Giardia aldolase enzyme activity, qHTS. Potency, µM (doses to about 57.5 µM), for inactives: at the top dose activity change, negative = inhibition, hits mostly inhibitors. AID 2787. 1,500 tested, 5% active. shares compounds with Giardia FBPA inh-1; further: potency means the concentration at half of the fitted maximal effect; nearly all actives have a fitted effect of over 45% in size
Rabbit FBPA inh: blocks rabbit muscle aldolase in Giardia aldolase selectivity test | Potency, µM (titrated, usually from 57.5 µM), for the others: at the top dose activity, negative = inhibition, usual class: inhibitors | AID 2794 | shares compounds with Giardia FBPA inh-1 | Rabbit muscle FBPA enzyme inhibition, selectivity counter-screen | 1,500 tested, 4% active; further: potency means the concentration at half of the fitted maximal effect; nearly all actives have a fitted effect of over 60% in size
Target sequence (P00883 whole entry, looked up): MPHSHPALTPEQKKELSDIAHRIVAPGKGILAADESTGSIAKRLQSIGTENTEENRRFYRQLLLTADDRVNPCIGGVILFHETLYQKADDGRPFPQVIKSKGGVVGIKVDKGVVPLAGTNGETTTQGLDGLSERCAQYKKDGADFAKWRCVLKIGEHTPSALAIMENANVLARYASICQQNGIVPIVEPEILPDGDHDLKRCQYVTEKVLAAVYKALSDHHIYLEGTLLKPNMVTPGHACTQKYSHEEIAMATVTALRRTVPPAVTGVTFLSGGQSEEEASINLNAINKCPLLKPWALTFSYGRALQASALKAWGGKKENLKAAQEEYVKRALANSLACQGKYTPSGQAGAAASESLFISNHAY
GAPDH counter: counter-screen for Giardia aldolase inhibitors: GAPDH coupling enzyme. shares compounds with Giardia FBPA inh-1. Potency, µM (top dose mostly 57.5 µM), for inactives: at the highest dose activity change, negative = inhibition, hits mostly inhibitors. GAPDH coupling enzyme counterscreen, biochemical, qHTS. 1,500 tested, 6% active. AID 2795; further: potency means the concentration at half of the fitted maximal effect; nearly all actives have a fitted effect of over 55% in size
The depositor's hits bear a star; [ ] = remark or other dose. Only some compounds are listed: those with a hit (about 7.7% of all), similar ones and a draw of the others. Unless noted, the call rests on the fitted dose curve; in most records, active means well fitted curve in the direction sought with a large enough effect; inconclusive means small, poorly fitted or top-dose-only effect, or another doubt; inactive means no such curve, though single readings can be large; an effect the other way counts as inactive or inconclusive. On the % scale 0 is the no-effect control and ±100 the full control effect.

`CCOC(=O)c1c(NC(=O)COc2ccc(C)cc2C(C)(C)C)sc2c1CCC(C)C2` (stereo not given) gave Tb PYK inh 5%, Sm TGR block 4%, HCMV antiviral 16 and FMDV inh -10%.
`CC1(C)C(=O)NC2=C1C(=O)C(=O)c1ccccc12` gave FMDV inh 14µM*, Giardia FBPA inh-1 0.16µM*, Giardia growth 16µM*, Mammal cell tox 20µM*, Giardia FBPA inh-2 1.1µM*, Rabbit FBPA inh 0.89µM* and GAPDH counter 1.3µM*.
Screening COC(=O)Oc1nsnc1N1CCOCC1 returned Tb PYK inh -39%, Sm TGR block -7%, HCMV antiviral -37, Giardia FBPA inh-1 14µM*, RE007 growth inh -11%, Giardia growth -28%, Mammal cell tox 10%, Giardia FBPA inh-2 -13%, Rabbit FBPA inh inconclusive and GAPDH counter inconclusive.
For Cn1cc[n+](C)c1P(=S)(c1ccccc1)c1ccccc1 the results were Tb PYK inh 2%, Sm TGR block 0%, HCMV antiviral -10, FMDV inh -10%, Giardia FBPA inh-1 3% and RE007 growth inh 3%.
For COc1nc(N/N=C/c2ccc(-c3ccccc3[N+](=O)[O-])o2)nc(N2CCOCC2)n1 the results were Tb PYK inh -14%, Sm TGR block -29%, HCMV antiviral 55, FMDV inh -11%, Giardia FBPA inh-1 4.5µM*, Giardia growth -33%[38.3 µM], Mammal cell tox -7%, Giardia FBPA inh-2 inconclusive, Rabbit FBPA inh inconclusive and GAPDH counter 40µM*.
Screening Cc1nc(COC(=O)c2cc(O)c3ccccc3c2O)cs1 returned Tb PYK inh inconclusive, Sm TGR block 18µM*, HCMV antiviral 11, FMDV inh 9%, Giardia FBPA inh-1 20µM*, RE007 growth inh -10%, Giardia growth -13%[10.4 µM], Mammal cell tox -6%, Giardia FBPA inh-2 inconclusive, Rabbit FBPA inh inconclusive and GAPDH counter inconclusive.
`COc1ccc(NC(=O)CNC(c2ccccc2)c2ccccc2)cc1` gave Tb PYK inh 2%, Sm TGR block 0%, HCMV antiviral 59, FMDV inh 0%, Giardia FBPA inh-1 20µM*, RE007 growth inh 7%, Giardia growth -11%, Mammal cell tox 3%, Giardia FBPA inh-2 -2%, Rabbit FBPA inh 1% and GAPDH counter -1%.
Cc1c(C#N)c(O)n(CCO)c(=O)c1N=Nc1ccc2c(c1)COC2=O was read as Tb PYK inh -9%, Sm TGR block 0%, HCMV antiviral 4, FMDV inh 8%, Giardia FBPA inh-1 20µM*, RE007 growth inh -12%, Giardia growth inconclusive, Mammal cell tox -5%, Giardia FBPA inh-2 inconclusive, Rabbit FBPA inh -28% and GAPDH counter -21%.
Screening CCOC(=O)C1=CCN(S(=O)(=O)c2cccc(Cl)c2)C1c1cccc(Br)c1 (stereo not given) returned HCMV antiviral -25.
CCOC(=O)c1cc(-c2ccc(OC)cc2)n(CCC(=O)Nc2nc3ccc(OCC)cc3s2)c1C was read as Tb PYK inh -5%, Sm TGR block 12%, HCMV antiviral 39 and FMDV inh -10%.
Screening COc1cc(OC)cc(-c2nc3nc(C)c(CCC(=O)Nc4ccc(C)c(C)c4)c(C)n3n2)c1 returned Tb PYK inh -3%, Sm TGR block 3%, HCMV antiviral 2 and FMDV inh -17%.
For O=c1c2sc3ccccc3c2n(Cc2ccccc2F)c(=O)n1Cc1ccccc1 the results were Tb PYK inh -4%, Sm TGR block -1%, HCMV antiviral 4 and FMDV inh -28%.
For Cc1noc(C)c1-c1nccc(NC2CC2)n1 the results were FMDV inh 2% and Giardia FBPA inh-1 5%.
For CN(C)c1ccc(C=NN2CCCCCC2)cc1 the results were Tb PYK inh -10%, HCMV antiviral 9, FMDV inh -20% and RE007 growth inh 4%.
For S=C(Nc1cccc(Cl)c1)Nc1cccc2cnccc12 the results were Tb PYK inh -24%, Sm TGR block 25µM*, FMDV inh -28%, Giardia FBPA inh-1 0.25µM*, RE007 growth inh -35%, Giardia growth 12%[38.3 µM], Mammal cell tox 10%, Giardia FBPA inh-2 inconclusive, Rabbit FBPA inh inconclusive and GAPDH counter 25µM*.
For COCCNC(=S)N/N=C1\CC(C)CC(C)(C)C1 (stereo not given) the results were Tb PYK inh -4%, Sm TGR block inconclusive, HCMV antiviral -76*, FMDV inh -16%, Giardia FBPA inh-1 18µM*, RE007 growth inh 23%, Giardia growth 40%, Mammal cell tox -1%, Giardia FBPA inh-2 7%, Rabbit FBPA inh 9% and GAPDH counter 14%.
O=CN1CCN(C(=S)NC(=O)c2ccc(Cl)cc2)CC1 was read as Tb PYK inh -4%, Sm TGR block -16%, HCMV antiviral -2, FMDV inh 28%, Giardia FBPA inh-1 10µM*, RE007 growth inh 2%, Giardia growth -5%[38.3 µM], Mammal cell tox 10%, Giardia FBPA inh-2 2%, Rabbit FBPA inh 5% and GAPDH counter -7%.
`CCC(=O)NCc1nc2ccccc2n1Cc1ccccc1` gave Tb PYK inh 4%, Sm TGR block 4%, HCMV antiviral 3 and FMDV inh -7%.
